Bioassay records from PubChem.
Shown are actives, neighbours in structure and some others; about 1.8% of the full set was active somewhere.
KCNH2 3.1 block: qHTS for Inhibitors of KCHN2 3.1: Mutant qHTS; Potassium voltage-gated channel subfamily H member 2, brain isoform KCNH2 3.1 (human); 340,000 compounds, 0.95% hits; activity change, % (tested at about 1.8 µM); U2OS KCNH2 3.1, thallium flux FluxOr; hits give low values;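 active = maximum activity change below -70%; inconclusive = maximum activity change from -70% to -50%; inactive = maximum activity change above -50%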;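 also: thallium influx rate constant from kinetic fluorescence after stimulation buffer; % is scaled to controls: 0 for no effect and ±100 for the full control effect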
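Steps: virus added to U2OS suspension (4 h, RT, dark); medium with 10% FBS added, cells plated, 37 C overnight; FluxOr/Red40 loading buffer 45 min RT; stimulation buffer, 2 min kinetic read; rate constant normalized.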
A-T KAP1 phos: qHTS Assay for Identifying a Potential Treatment of Ataxia-Telangiectasia. F2112 A-T fibroblasts, KAP-1 phosphorylation AlphaLISA; neocarzinostatin DNA damage 30 min before lysis. Potency, µM (top dose mostly 57.5 µM), inactives show at the top dose activation, usual class: activators. 320,000 compounds, 0.19% hits; also: potency is read from the fitted curve at half-maximal effect; % of control where 0% means no effect; nearly all actives have a fitted effect of over 45% in size
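ATM-like activity read as KAP-1 phosphorylation via AlphaLISA donor/acceptor antibody pairs after lysis and 6 hr at 25C. Cells were ATM-null patient fibroblasts (F2112, hTERT), dosed 60 min, then exposed to the DSB inducer NCS for 30 min.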
ALOX12 inh: Primary qHTS assay for inhibitors of human arachidonate 12S-lipoxygenase (ALOX12): Round 2; Polyunsaturated fatty acid lipoxygenase ALOX12 (Homo sapiens), P18054; purified 12hLO, xylenol orange hydroperoxide absorbance; Potency, µM (doses to about 108 µM), for inactives: top-dose activity change, negative = inhibition, usual class: inhibitors; 580,000 compounds, 1.1% hits; also: potency is read from the fitted curve at half-maximal effect; % is scaled to controls: 0 for no effect and ±100 for the full control effect
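Hydroperoxide product was detected by ferrous iron/xylenol orange as the 573 to 405 nm absorbance ratio. Arachidonic acid at 40 uM (final) was turned over for 30 min at room temperature by 150 nM human 12hLO, pH 7.0 Hepes buffer, after 15 min compound preincubation.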
KCNH2 WT inh: qHTS for Inhibitors of KCHN2 3.1: Wildtype qHTS; U2OS, BacMam KCNH2, thallium flux FluxOr; hits give low values; activity change, % at 1.84 µM; 340,000 compounds, 0.37% hits; AID 720551, 2013;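 active = maximum activity change below -70%; inconclusive = maximum activity change between -70% and -50%; inactive = maximum activity change above -50%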; also: % is scaled to controls: 0 for no effect and ±100 for the full control effect
Target sequence (Q12809 whole entry, looked up): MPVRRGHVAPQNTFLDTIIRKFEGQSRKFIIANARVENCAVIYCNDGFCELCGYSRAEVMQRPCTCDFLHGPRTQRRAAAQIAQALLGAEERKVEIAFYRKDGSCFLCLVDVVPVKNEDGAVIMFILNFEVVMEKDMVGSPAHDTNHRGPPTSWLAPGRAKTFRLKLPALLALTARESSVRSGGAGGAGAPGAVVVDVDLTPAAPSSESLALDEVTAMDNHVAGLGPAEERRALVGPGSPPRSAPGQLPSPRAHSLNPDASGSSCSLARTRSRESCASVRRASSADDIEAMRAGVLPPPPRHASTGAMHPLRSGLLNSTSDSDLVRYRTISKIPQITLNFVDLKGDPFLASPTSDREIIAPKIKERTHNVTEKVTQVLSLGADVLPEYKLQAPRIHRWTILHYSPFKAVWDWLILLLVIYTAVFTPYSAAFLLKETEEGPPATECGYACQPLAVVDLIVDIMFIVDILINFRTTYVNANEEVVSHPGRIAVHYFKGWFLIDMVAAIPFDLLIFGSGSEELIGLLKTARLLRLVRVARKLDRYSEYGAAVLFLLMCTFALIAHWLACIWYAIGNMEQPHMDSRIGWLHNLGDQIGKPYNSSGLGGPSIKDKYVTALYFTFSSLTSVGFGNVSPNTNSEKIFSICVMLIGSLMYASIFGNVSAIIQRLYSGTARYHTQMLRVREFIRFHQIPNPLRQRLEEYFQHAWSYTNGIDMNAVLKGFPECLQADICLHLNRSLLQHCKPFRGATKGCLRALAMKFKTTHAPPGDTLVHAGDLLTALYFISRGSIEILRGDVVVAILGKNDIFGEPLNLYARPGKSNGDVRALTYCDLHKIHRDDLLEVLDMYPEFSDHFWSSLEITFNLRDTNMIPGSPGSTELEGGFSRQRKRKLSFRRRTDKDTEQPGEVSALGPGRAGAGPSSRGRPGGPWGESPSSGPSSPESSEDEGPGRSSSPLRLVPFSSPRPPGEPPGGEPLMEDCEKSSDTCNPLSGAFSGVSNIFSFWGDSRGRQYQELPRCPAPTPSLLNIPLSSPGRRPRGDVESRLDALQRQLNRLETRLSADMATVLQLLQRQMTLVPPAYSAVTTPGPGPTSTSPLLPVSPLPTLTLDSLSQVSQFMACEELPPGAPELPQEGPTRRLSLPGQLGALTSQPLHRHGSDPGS
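U2OS cells were transduced with wild-type KCNH2 virus (2.03 x 10^8 / mL) for 4 h at room temperature, then cultured overnight at 37 C. Thallium flux was read with FluxOr dye. Rate constants were normalized to DMSO controls.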
Numbers without * were called inactive; i = inactive; u = inconclusive; x = not tested or not shown; [ ] = remark or other dose. Unless noted, calls follow the shape of the dose curve; as a rule, active = well fitted curve in the direction sought with a large enough effect; inconclusive = small, poorly fitted or top-dose-only effect, or another doubt; inactive = no such curve, though single readings can be large; an effect the other way counts as inactive or inconclusive.

SMILES | KCNH2 3.1 block | A-T KAP1 phos | ALOX12 inh | KCNH2 WT inh
CCOc1ccc(N2C(=O)c3ccccc3NC23CCCCC3)cc1 | x | x | 9% | x
COc1ccc(CC(O)CC2c3c(cc4c(c3OC)OCO4)CCN2C)cc1 (stereo unspecified) | -97* | -12% | 0% | -1
Cc1ccc(-c2csc3nc[nH]c(=S)c23)cc1 | -3 | x | 35µM* | -9
Fc1ccc(-c2c[nH]c(=S)n2Cc2ccccc2)cc1 | 8 | 5% | 50µM* | -21
O=C(c1ccc(F)cc1)c1ccc(N2CCCCC2)cc1 | -6 | x | -26% | 5
COCCn1c(=O)c2c(nc(-n3nc(C)c(C)c3C)n2Cc2cccc(C)c2)n(C)c1=O | x | x | 31% | x
COCCCn1c(C)cnc1CC1CCN(C(=O)NC2CCCCC2)CC1 | x | x | 57% | x
COc1cc(/C=N/O)c(Br)cc1OCc1ccccc1Cl | x | x | -8% | x
COc1ccc(C(=O)N/N=C\C(C)=C\c2ccccc2)cc1OC | -98* | x | i | 2
COc1ccccc1CNC(=O)Cn1nnnc1CN(C)C(C)C | 15 | 1% | 17% | 1
Cc1cccc(/C=N/n2c(COc3ccccc3)n[nH]c2=S)c1 | 16 | -8% | 40µM* | -1
CCCNC(=O)c1ccc(N2CCC3(CC2)CC(c2cccc(Br)c2)=NO3)c([N+](=O)[O-])c1 | -80* | -6% | 8% | -129*
OCCNCc1c(OCc2ccc(Cl)cc2)ccc2ccccc12 | -105* | 20% | -27% | -128*
OC(COc1ccccc1Cl)CN1CCN(CC(O)COc2ccccc2Cl)CC1 (stereo unspecified) | -82* | -2% | u | u
O=C(N/N=C/C=C/c1ccccc1)C(O)c1ccccc1 (stereo unspecified) | -3 | x | -9% | -11
CCCCCn1nc(C(=O)NCc2ccccc2F)c2ccccc2c1=O | x | x | -5% | x
CC(=O)Nc1ccc(C=NNc2ccc([N+](=O)[O-])cc2S(=O)(=O)Nc2ccccc2C(=O)O)cc1 | -16 | -5% | u | -14
O=C(NC1CCN(c2cc(-c3ccccc3)[nH]n2)CC1)c1ccc2c(c1)OCO2 | x | x | 0% | x
COc1ccc(/C=C/C(=O)OCC2C(COC(=O)/C=C/c3ccc(OC)c(OC)c3)C2(Cl)Cl)cc1OC (stereo unspecified) | x | x | -29% | x
CCOC(=O)C1(CCOc2ccccc2)CCN(Cc2ccc(O)cc2)CC1 | -84* | 6% | -10% | -21
CC(C)c1cccc(NC(=O)C2CCN(C(=O)c3ncn4c3COC(c3ccc(F)cc3)C4)CC2)c1 (stereo unspecified) | x | x | 42% | x
Fc1ccc(NC(=S)N/N=C/c2ccc(F)c(F)c2)cc1 | 6 | 1% | -23% | -8
Cc1ccc(C(=O)N/C(=C/c2ccc(F)cc2)C(=O)NCc2ccncc2)cc1 | -90* | -8% | -7% | u
COc1ccc2c3c([nH]c2c1)[C@@H](CO)N(Cc1ccccc1)CC31CN(C(=O)Cc2ccccc2)C1 | x | x | 5µM* | x
Cc1oc2c(cc(NS(=O)(=O)c3ccc(Cl)cc3)c3ccccc32)c1C(=O)O | 3 | 6% | 40µM* | 2
SMILES | KCNH2 3.1 block | A-T KAP1 phos | ALOX12 inh | KCNH2 WT inh
COc1ccc(NC(=S)N/N=C2\CC(C)(C)Oc3ccc(O)cc32)cc1 | -13 | -6% | 32µM* | 5
Cc1ccc(-n2nc(C(=O)N3CCOCC3)cc2-c2ccc(Cl)cc2)cc1 | u | -4% | u | -32
CCc1ccc2nc(SCC(=O)Nc3nnc(C)s3)c(C)cc2c1 | -91* | 5% | u | -6
CCOc1ccc(NC2=NCC(=O)N2Cc2cccs2)cc1 | -5 | u | 35µM* | 18
Oc1ccc(N=Nc2ccc3c(c2)OCO3)c2ccccc12 | x | 10µM* | x | x
CC(C)C[C@@H](NC(=O)C1=C[C@@H](NS(=O)(=O)c2cccc(C(F)(F)F)c2)[C@@H](O)[C@H](O)C1)C(N)=O | x | x | 40µM* | x
COc1ccc(/C=C(/NC(=O)c2ccc(OC)c(OC)c2)C(=O)NCCCn2ccnc2)cc1 | 13 | 2% | 1% | 16
CCCCCCCCCCOC1CCS(=O)(=O)C1 (stereo unspecified) | x | x | 13% | x
Cc1ccc(Cl)cc1NC(=O)C(NS(=O)(=O)c1cccs1)c1ccccc1 (stereo unspecified) | -14 | 2% | -2% | -119*
Cc1ccc(N/N=C/c2ccc(F)cc2F)cc1Cl | x | x | 10% | x
CCOc1cc(C(c2c(C)[nH]c3ccccc23)c2c(C)[nH]c3ccccc23)ccc1O | x | x | 7.9µM* | x
CCc1ccc(NC(=O)[C@H](NC(=O)[C@@H]2Cc3ccccc3CN2)c2ccccc2)cc1 | 14 | 20% | -13% | -88*
C/C(=C\C(=O)c1ccc(F)cc1)NCc1ccc2c(c1)OCO2 | 2 | 3% | 40µM* | 2
O=C(c1ccc(-c2cccc(Cl)c2)o1)N1CCN(c2ccc([N+](=O)[O-])cc2)CC1 | -101* | -1% | 9% | u
CC(C)NC(=O)c1ccccc1I | x | x | 16% | x
COc1ccc(N2CCN(CCNC(=O)Nc3cccc(C)c3C)CC2)cc1 | -5 | -16% | 0% | 10
COc1ccc2oc(/C=C/N(C)C)c(C(=O)c3ccc(Cl)cc3)c2c1 | 6 | 8% | 7.1µM* | -1
C=CCNC(=O)CCc1c(C)nn(-c2ccccc2)c1Oc1ccc(F)cc1F | x | x | -4% | x
S=C(Nc1ccccn1)Nc1ccccc1Cl | -2 | 12% | 35µM* | -9
COc1ncccc1-c1cc(C(=O)N(C)CCN(C)C)c2c(c1)ncn2C | x | x | 21%[176 µM] | x
Cc1ccccc1NC(=O)CCNS(=O)(=O)c1ccc2c(c1)CCN2C(=O)C1CC1 | x | x | 11% | x
COc1ccc(-c2ccc3ncc(Nc4ccnc(N5CCOCC5)c4)n3n2)cn1 | x | x | 32%[176 µM] | x
O=C(NNc1ccccc1C(F)(F)F)c1sccc1Br | 27 | -6% | 40µM* | -6
CCOc1ccccc1NS(=O)(=O)c1c(C)noc1C | -2 | -1% | -37% | -2
CC(C)NC(=S)N/N=C/C1=CCC2CC1C2(C)C (stereo unspecified) | 1 | 5% | 35µM* | -1
Cc1ccc(NS(=O)(=O)c2ccc(NC(=O)c3ccccc3C(=O)O)cc2)c(C)c1 | -24 | x | -5% | -12
COc1ccc(C2CC(=O)N3CN(c4ccc(C)c(Cl)c4)CSC3=C2C#N)cc1 (stereo unspecified) | -5 | -5% | 4µM* | 6
O=C1COc2ccc(OCc3ccccc3)nc2CN1CCOc1ccccc1 | x | x | 11µM* | x
O=C(Nc1ccc(N2CCOCC2)cc1)C1CCN(c2cn[nH]c(=O)c2)C1 (stereo unspecified) | x | x | 43% | x
